Screens (PubChem)
PTEN del growth – growth suppressors of cells with PTEN tumor suppressor deletion | HCT116 PTEN-null viability, CellTiter-Glo, 60 h; hits give low values | viability, % at 10 µM | AID 827 | actives 1.2% (n = 140,000);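 active means viability at or below a set limit, 4 SD under the median of all tested compounds, cut at about 3.7% in these data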;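 further: PTEN knockout HCT116 line with beta catenin targeted HCT116 as companion control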
HCT116 bCat-KO – beta-catenin-lacking colon tumor cell growth suppression. HCT116 beta-catenin knockout viability, CellTiter-Glo, 60 h; hits give low values. AID 818. viability, % at 10 µM. actives 1.5% (n = 140,000);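 active means viability at or under a set limit, the compound median less 4 SD, cut at about 6% in these data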
Insulin prom inh – TRM-6 insulin promoter activity inhibition. TRM-6 cells (human fetal islet line), insulin promoter-eGFP reporter, imaging; reporter expression induced with tamoxifen. inhibition, % at 2 µM. actives 0.9% (n = 130,000);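 active means inhibition above the mean plus 3 SD, with well images judged a real hit on visual review, cut at about 60% in these data, passing the limit was not always enough; inconclusive means inhibition over the cutoff but images rejected on review; inactive means inhibition not above the cutoff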
ROMK primary – human ROMK K+ channel modulation, primary screen; P48048; Tet-inducible ROMK, thallium flux fluorescence; actives lie on both sides; B-score at 10 µM; actives 2% (n = 130,000); AID 1918;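 active means signal ratio slope over the read window, or its plate-corrected B-score, at least 3 SD from the plate mean, either direction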;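 further: B-score of the F/F0 ratio slope over 7 to 12 s after thallium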
Target sequence (P48048 whole entry, looked up): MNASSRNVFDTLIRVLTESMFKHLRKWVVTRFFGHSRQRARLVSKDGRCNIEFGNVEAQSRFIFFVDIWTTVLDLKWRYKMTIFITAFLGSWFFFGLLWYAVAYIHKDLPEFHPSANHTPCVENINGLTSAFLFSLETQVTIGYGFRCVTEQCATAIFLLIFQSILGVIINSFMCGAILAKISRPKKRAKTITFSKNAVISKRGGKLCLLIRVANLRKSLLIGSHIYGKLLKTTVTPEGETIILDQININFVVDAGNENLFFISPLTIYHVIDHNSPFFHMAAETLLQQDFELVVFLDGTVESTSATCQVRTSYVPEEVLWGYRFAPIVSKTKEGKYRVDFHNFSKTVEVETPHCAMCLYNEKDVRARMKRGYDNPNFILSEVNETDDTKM
L major viab – inhibitors of Leishmania major promastigote growth; AID 1063; Leishmania major promastigotes, resazurin fluorescence viability; actives 9% (n = 200,000); inhibition, % at 10 µM; in the data active means inhibition above about 50%;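 further: promastigotes grown with compound for 44 hours at 28 °C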
p97 inhibitor – inhibitors of human p97 ATPase; recombinant p97 ATPase, Kinase-Glo ATP luminescence, 3 h; inhibition, % at 8 µM; actives 0.42% (n = 220,000); AID 1481; in the data active means inhibition above about 15%
ROMK retest – human ROMK channel modulation, retest confirmation. shares compounds with ROMK primary. ROMK thallium flux, fluorescence ratio; hits give low values. normalized thallium flux (F/F0 slope) at 10 µM. actives 54% (n = 3,000). AID 1917;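 active means Flux at 10 µM at least 3 SD below or above vehicle control mean in one or both replicates; inconclusive means no clear call, values can overlap the other calls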
Large screens that a line does not name were inactive (follow-up assays come after a bar, where shown); ! = not active in a repeat. Rows were chosen to be rich in hits. Some 10% of all compounds tested hit in one or more screens of this group.

Nc1nc2c(Cl)ccc(Cl)c2s1	none (no result: PTEN del growth, HCT116 bCat-KO, Insulin prom inh)
Nc1c(C(=O)N/N=C/c2ccc(F)cc2)oc2nc(-c3ccccc3)cc(-c3ccco3)c12	none (no result: PTEN del growth, HCT116 bCat-KO, Insulin prom inh, L major viab)
CCC(C)NS(=O)(=O)c1ccc(S(=O)(=O)N2CCCC3(CCCCC3)C2)cc1 (centres undefined)	none (no result: ROMK primary)
CCCCN(CCCC)c1cc(C)nc(-c2ccccc2O)n1	none (no result: ROMK primary)
CCOC(=O)Cn1c(=O)oc2cc(S(=O)(=O)N3CCN(c4ccccn4)CC3)ccc21	none (no result: Insulin prom inh, ROMK primary)
NC(=O)N/N=C/C=C/c1ccc(F)cc1	none (no result: PTEN del growth, HCT116 bCat-KO, Insulin prom inh, ROMK primary, L major viab)
O=c1cc(-c2ccccc2[N+](=O)[O-])oc2ccccc12	ROMK primary 2.4 (no result: PTEN del growth, HCT116 bCat-KO, Insulin prom inh) | ROMK retest inactive
CCOC(=O)Cn1cnc(-c2ccc([N+](=O)[O-])cc2)c1	none
c1ccc(-n2cnc3cc(NCc4ccco4)ccc32)cc1	ROMK primary 3.31 (no result: PTEN del growth, HCT116 bCat-KO, Insulin prom inh) | ROMK retest inconclusive
Cc1ccc(/C(=N\O)c2oc3c(C)c4oc(=O)cc(C)c4cc3c2C)cc1	PTEN del growth 2.6, HCT116 bCat-KO 2.0, Insulin prom inh inconclusive, ROMK primary 2.9 | ROMK retest 0.11
COc1cc(C2CC(=O)c3c([nH]c(C(=O)OCCOC(C)C)c3C)C2)cc(OC)c1OC (centres undefined)	none (no result: Insulin prom inh, ROMK primary) | ROMK retest 0.0633
Cc1cc(-c2nn(-c3ccccc3F)cc2CN2CCC(C(N)=O)CC2)c(C)s1	none (no result: PTEN del growth, HCT116 bCat-KO, Insulin prom inh)
Fc1ccc(NCc2nnc(SCc3nnc(-c4ccccc4)o3)n2Cc2ccccc2)cc1	ROMK primary -4.8 | ROMK retest 0.05
CC(C)(C)NC(=O)Cc1ccc(S(=O)(=O)N2CCCC2)s1	none
O=C(CN1CCCCC1)N1N=C(c2cccs2)CC1c1cccs1 (centres undefined)	none (no result: PTEN del growth, HCT116 bCat-KO, Insulin prom inh)
CCOc1cccc(NC(=O)/C(C#N)=C\c2cccnc2)c1	ROMK primary -3.28 (no result: PTEN del growth, HCT116 bCat-KO, Insulin prom inh) | ROMK retest 0.0467
Cc1ccc(C(=O)N2C(CC(=O)Nc3ccc(Cl)cc3)C(=O)NC3CCCCC32)cc1 (centres undefined)	none (no result: PTEN del growth, HCT116 bCat-KO, Insulin prom inh, ROMK primary) | ROMK retest 0.067
O=c1cc(NCc2ccccc2)nc2n1CCCS2	none
O=C(/C=C/c1c(Cl)cccc1Cl)NCc1ccco1	ROMK primary 1.7 | ROMK retest inactive
COc1cc2c(cc1NC(=O)CN(C)Cc1nc3ccccc3c(=O)[nH]1)oc1ccccc12	none (no result: Insulin prom inh)
CCO[C@H]1OC(C(=O)O)=C[C@@H](c2ccc3c(c2)OCO3)[C@@H]1CCCO	none (no result: PTEN del growth, HCT116 bCat-KO, Insulin prom inh, ROMK primary)
Cc1ccc(OCCSc2nc(NC(C)C)nc(NC(C)C)n2)cc1	none
COc1ccc(C2CC(C)(c3ccc(OC)cc3)Nc3ccccc3N2)cc1 (centres undefined)	none (no result: PTEN del growth, HCT116 bCat-KO, Insulin prom inh, ROMK primary, L major viab) | ROMK retest inactive
CCC1(CC)NC(=O)N(CC(=O)Nc2sc3c(c2C(N)=O)CCC3)C1=O	none
O=C1CC(N2CCN(Cc3ccc4c(c3)OCO4)CC2)C(=O)N1c1cccc2ccccc12 (centres undefined)	ROMK primary -3.1, L major viab 62 (no result: PTEN del growth, HCT116 bCat-KO, Insulin prom inh) | ROMK retest 0.055
CC(=O)Nc1ccc2nc(CN3CCN(CC=C(C)C)C(CCO)C3)ccc2c1 (centres undefined)	none (no result: PTEN del growth, HCT116 bCat-KO, Insulin prom inh)
O=C(c1ccco1)N1CCN(S(=O)(=O)c2ccc(Oc3ccccc3)cc2)CC1	none (no result: ROMK primary) | ROMK retest 0.067
CC1CCC(C(C)C)C(OC(=O)Cn2c(-c3ccc(F)cc3)[n+](C)c3ccccc32)C1 (centres undefined)	PTEN del growth 1.5, HCT116 bCat-KO 2.0, ROMK primary -5, L major viab 100 | ROMK retest 0.047
Cc1cc(C(=O)N/N=C/c2ccc([N+](=O)[O-])cc2)c2ccccc2n1	none (no result: PTEN del growth, HCT116 bCat-KO, Insulin prom inh, ROMK primary, L major viab)
Cc1cccc(C)c1OCCCN1CCCC1	none
CN1CCC2(CC1)C1CN(C)CC=C1C(C#N)=C(N)C2(C#N)C#N (centres undefined)	ROMK primary -3.38! | ROMK retest 0.0572
COCCCNC(=O)c1c(N)n(-c2ccc(S(N)(=O)=O)cc2)c2nc3ccccc3nc12	none (no result: ROMK primary)
CC(C)CNC(=O)NC(=O)COC(=O)COc1ccc(Cl)cc1Cl	none (no result: PTEN del growth, HCT116 bCat-KO, Insulin prom inh, L major viab)
O=C(CN1CCCC1)Nc1c2c(nc3ccccc13)N(Cc1ccccc1)CC2	ROMK primary -3.1, L major viab 51 | ROMK retest 0.061
O=C(Nc1ccc(F)cc1)c1sccc1SCc1cccc(C(F)(F)F)c1	none (no result: ROMK primary)
COC(=O)CSc1nc2sc3c(c2c(=O)[nH]1)CCC3	none (no result: PTEN del growth, HCT116 bCat-KO, Insulin prom inh, ROMK primary, L major viab)
COCCCNC(=O)C1CCN(S(=O)(=O)c2c(C)noc2/C=C\c2ccc(OC)cc2)CC1	none (no result: ROMK primary)
CCn1c(=O)c([N+](=O)[O-])c(N2CCN(Cc3ccc4c(c3)OCO4)CC2)c2ccccc21	none (no result: PTEN del growth, HCT116 bCat-KO, Insulin prom inh, ROMK primary, L major viab) | ROMK retest 0.064
COc1ccc(N2CCN(C(CNC(=O)c3ccco3)c3cccnc3)CC2)cc1 (centres undefined)	none
CNC(=O)c1nnsc1S(=O)(=O)c1ccc(Cl)cc1	ROMK primary -5.6, L major viab 59 (no result: PTEN del growth, HCT116 bCat-KO) | ROMK retest 0.053
N#CC1=C(N)C2=CCCC[C@H]2[C@H](c2cccc(F)c2)C1(C#N)C#N	ROMK primary -2.5, L major viab 81 (no result: Insulin prom inh) | ROMK retest 0.053
COc1cccc(C(=O)C2CCCN(C(=O)CCC3=NNC(=O)CC3)C2)c1 (centres undefined)	none (no result: PTEN del growth, HCT116 bCat-KO)
N#C/C(=C\c1ccncc1)c1nc2ccccc2[nH]1	ROMK primary -5.24, L major viab 59.4 (no result: PTEN del growth, HCT116 bCat-KO, Insulin prom inh) | ROMK retest 0.0511
N#C/C(=C\c1cccnc1)C(=O)Nc1ccccc1	ROMK primary -4.19 | ROMK retest 0.053
O=C1CSC(c2ccc([N+](=O)[O-])cc2)N1C1CCCCC1 (centres undefined)	none (no result: PTEN del growth, HCT116 bCat-KO)
COc1ccc(N/N=C(\C#N)C(=N)SCc2ccccc2)cc1	none (no result: PTEN del growth, HCT116 bCat-KO, Insulin prom inh, ROMK primary) | ROMK retest 0.053
Cn1c(SCc2ccc([N+](=O)[O-])cc2)nnc1-c1cccnc1	none (no result: PTEN del growth, HCT116 bCat-KO, Insulin prom inh)
CCOC(=O)C1CCN(c2ncnc3c2oc2ccccc23)CC1	none (no result: Insulin prom inh)
O=C(CSc1nnc(Nc2ccccc2)s1)NN1C(=O)NC2(CCCCC2)C1=O	none
N#C/C(=C/c1cc(Br)cs1)C(=O)NCC1CCCO1 (centres undefined)	none (no result: ROMK primary) | ROMK retest 0.064
CC1=CC(C)(C)N=C(Nc2nc(C)c3cc(C)cc(C)c3n2)N1	ROMK primary -3.94, L major viab 97.2 (no result: PTEN del growth, HCT116 bCat-KO) | ROMK retest 0.0489
O=C(COc1cc(O)c2c(=O)c3ccccc3oc2c1)OCc1ccccc1	none (no result: PTEN del growth, HCT116 bCat-KO, Insulin prom inh, ROMK primary, L major viab)
Cc1cc(O)ccc1Nc1nc2ccccc2nc1Nc1ccc(O)cc1C	none (no result: Insulin prom inh)
CCc1oc2ccccc2c1C(=O)c1cc(Br)c(O)c(Br)c1	ROMK primary 4.6 | ROMK retest 0.15
C/C(=N\Nc1cc(-c2ccccc2)nc(-c2ccc(Br)cc2)n1)c1cccc(N)c1	none (no result: PTEN del growth, HCT116 bCat-KO, ROMK primary)
O=C(CSc1nnc(-c2ccco2)o1)c1ccccc1	none (no result: Insulin prom inh, ROMK primary) | ROMK retest inactive
Oc1[nH]c2ccccc2c1N=Nc1ccccc1	none (no result: PTEN del growth, HCT116 bCat-KO, Insulin prom inh, ROMK primary, L major viab) | ROMK retest 0.068
